# Test results as given in the supplement of paper PMC12632987.
# B1: usp_38_diff_out_3_65_528 (protein)
# chain: GVEELLARAEEALRRLEEVIREAEEALKRAEELSAEELDELIRRATRVALEAERIRRELRRAGDSPEIRAAIARLEEAIERLNEVIERLTEALTAKLIAE
# B2: usp_38_diff_out_3_136_526 (protein)
# chain: SVAAVKAQIKALEATARALKEDMLKLVEELLKDPNVTPEDLESLKKIVLDSFDDIIKEVEELAKKYPEVKEEAEKAIKKIEEYRDEVKKAFDEAIKEKKA
# B3: usp_38_diff_out_2_113_472 (protein)
# chain: DPEEKKKEAELYKDIITEGADQLLELAKKGKLTPDRTAVMTAGIVHAAEVAYELDPSVKPTIEEVIKKLEEVYELVKDKNPEVAKIIEEAIKKLKEILKK
# B4: usp_38_diff_out_3_124_517 (protein)
# chain: SRADELAAEARATLAELNATLAELEAALDTDLERARELAARADELLARLSGLLLELRDLAREDPRYRPTLKELEAEANAAIDRYTELMTRLFEKEAEAAA
# B5: usp_38_diff_out_2_61_512 (protein)
# chain: SEELEEKAKKIKELIEEAKKLVEEIEKELDTADLAELEKKLKEAEEVINKAIDELEELYKKAVLLGDEEAIKKANELWDELGEVAARYNEVRRRLTERKL
# B6: usp_38_diff_out_3_124_516 (protein)
# chain: MKAEKLYEELKKLLKEIEKLIKEAKKELNKDLEELKKLLKELDKKLDELSKVFMELHELAAEDPRYRPLLKEARKESNKVITEATKVKLEALERLAEEEE
# B7: usp_38_diff_out_3_65_529 (protein)
# chain: KVEEEIKKAKKYLEEARKIIEELKEKVKTDPTITEEEVNEMLDEAADLIVKAGEALRKARKLNPDEEQKKEIEKLEKELDELIDEYTEAGREAFLAVGER
# B8: usp_38_diff_out_2_35_493 (protein)
# chain: SMEERREREERLKEIGARIDEAHELTREALELLAEIDAPQERFDRLFATYDAAMRALTAEARAVREGAPQEEIDRLRAEAEAALAELKALLAEARKLAAE
# B9: usp_38_diff_out_3_124_514 (protein)
# chain: SRAEALFAKLKELLAKAEELIKKAEEELDKNLEELKKLLEELDKVMDEASRVFMELHELAAEDPAHRPLLKEARAASNKVVTRYTEVVLKALERLAEAEE
# B10: usp_38_diff_out_2_61_510 (protein)
# chain: NKELEKMIKEIEAKIKEAKALVDELEAGLDTLDEETLEALLAEARAVLDEAIDLLVKAYELAHELDDKEALERLDKLWDELGEVAARLREARERFTRRRR
# B11: usp_38_diff_out_3_124_518 (protein)
# chain: SEAEELVAKAKELLEKLTKVLEEAEKALDKDLEKAEKLLKEADELLTELSAALLRLRDLAMADPSWRPALKEIEAKANEVIDKYTEVATKFFEKKAEAQE
# B12: usp_38_diff_out_2_35_489 (protein)
# chain: SEEEEEFRREARERLDKLADEVNDTTRETLEALAEADAPLEEIERVLEESDKAFKAIAEAYRLIREGASREEIEEALKKAEEKVKEFKKYAEEVLKRLKE
# B13: usp_38_diff_out_3_136_519 (protein)
# chain: STEEVKEEIKRLEATAESMKESTLKLIEELSKDPNVTPEDVEELKKVVLSAFQDLKDDVKALKEAHPEVKEEADKAEAKIEAYKAEVEAAFDALIAEKKA
# B14: usp_38_diff_out_3_124_515 (protein)
# chain: AEAEALLAELEELLERAEELIERAEEELDGDLERLRELLEELDEVLDELSAVFMRLHELAAEDPSHRPLLKEARKRSNEVITRATEVRLRALERLAEAAE
# B15: usp_38_diff_out_2_61_508 (protein)
# chain: SEELEEKLEEVRRLLEEARRLIEELRRRLDTADEATLRALLREAESVLNEAIDLLIEVYNEAHELGDEETLEKADELWDELGRVAAELRRAREEFTDRVR
# B16: usp_38_diff_out_2_35_490 (protein)
# chain: MEEEEAFRKKVKEELDKMQDEAHEATTETLELLAEADAPLERFDELMRKYDEFMEAAAKTYKLIEEGASKEEIEKALKEAREKYKEFMEFAEKLKKEVAA
# B17: usp_38_diff_out_3_136_522 (protein)
# chain: SVAAVKAEIERLKATADEMKKSTLRLIAELSKDPNVTPEDVESLKKVVLDSYQDLKDDVKALKAANPEVAAQADAALAAIDANAAEVKAAFDALLKEKKA
# B18: usp_38_diff_out_2_61_511 (protein)
# chain: NKELEEQIKEIKKLIEEAKKLVEELEALLDTADEATLEKLLEEAEKVLNKAIDLLVQAFEQAHEAGDEEALKQLDELWDELGKVAARLREARERLTRRRR
# B19: usp_38_diff_out_2_113_474 (protein)
# chain: DPEERRKEAELYRDIILEGAEQLLRLAKAGRLTPDRTKVMLGGIVHAAEEAYELDPSVKPTIEEVIKKLEEVYELVKDKNPEVAAEIKEAIEKLKEILKK
# B20: usp_38_diff_out_2_141_476 (protein)
# chain: SEADELFREAFEREARAVAEEARKLIPKRLAIAERLAARGDLASLEERRTRVRAQAGAFRAMAEELEEMGGRPEVIELLRATAAELEEAAARIEELIAKL
# B21: usp_38_diff_out_3_136_524 (protein)
# chain: ATAAAKAQIKALEATAKALKEDSLKLVKELLEDPNVTPEDLESLKKIVLSSFDDLIAEVKAIKAAHPEVAAEADKAIKAIEEYKKEVEKAFNEAIAKKKA
# B22: usp_38_diff_out_3_124_513 (protein)
# chain: AEAEKLAKELDKALKELEKLIKEAEKELDKDPEKLKKLLEEADETLDRAAGLYMQLHELAAEDPSTRPLLKKAREKANKVIDRYTEVRTKALERLAELEE
# B23: usp_38_diff_out_3_136_525 (protein)
# chain: SVAEAREQIKALEATAKALKESMLKLVEELLKDPNVTPEDLRELKEIVLDSFEDIKAEVEKIKKAHPEVKAEADAAIKKIEAYKKEVEAAFDAAIAAKEA
# B24: usp_38_diff_out_3_65_530 (protein)
# chain: KVEEKLKEAEEHLEKAEELVEELRRLTEEDPTLTADEVVEMLDKIDDELVAAGKAIEEAKKLNPTPEQKKKIEELEKRLDELIDRRIEAAEEAFLRVGEA
# B25: usp_38_diff_out_2_61_509 (protein)
# chain: SEELKKKAEEIEKLLREARELIAEARAGLDTRDPAELRALLREAERVLDEAIDLLVEFYEEAVEAGDEEALKKADELWDELGRAAKELRELRERLTERVR
# B26: usp_38_diff_out_3_136_527 (protein)
# chain: ATAAVRARIRALEETARELKRSSLRLVEELLKDPNVTPEDLEELRKIVLDSFRDLEEEVRRLAAAEPAVAEEARRAEEEIRRYREEVERAFEEAIAAKKA
# B27: usp_38_diff_out_2_35_494 (protein)
# chain: SSAERAAREALLAEIDAKIDEAVALTREALELLAEINAPEEEFDELFKTYDAAMTALTTAARLVREGAPQEEIEKAKAKAEAALAKLKALLEEAKKRAKE
# B28: usp_38_diff_out_2_35_492 (protein)
# chain: SEEEEKAREEARKEIDELTDELNKTTSETLEALAEADAPLEKFDELMAKYSEAARALAATYKLIQEGAPLEEIEKALKEAKEAVEAFKKFAEELLKEAKA
# B29: usp_38_diff_out_2_113_475 (protein)
# chain: DPEVREEIREAALSNLLSSLEELLKIAKENRRSEETMRMMVRGVIEAALELIRELNLPEEDVKKILELLEEVRKALAEKNPELAKLAQEGIEELRKAAEE
# B30: usp_38_diff_out_2_35_491 (protein)
# chain: AAAEAARREEIRRRIDEMVDEANELTAETLEKLAEADAPDEKFEELFEAYDELMRLLARTYRLIREGAPLEEIERALEEAERKLEEFKKLAEELKKEAEE
# B31: usp_38_diff_out_2_61_507 (protein)
# chain: SAELQAQAERIEALLAQAEALIAELEAQLDTADEATLRALLAEAQAVLDEAIDLLVELYLRAHEAGDEEALAQADALWDRLGAVAARLRRAREALTDRLS
# B32: usp_38_diff_out_3_136_523 (protein)
# chain: MLEEVRERVRRLEETAVSLKESMLKLIEELKKDPNVTPEDVEELRKVVLDAFDSLKAEVKEIQERYPEVKEEAEKALETIEKKKKEVDKAFEELIKEKKA
# Target: T1, USP38, Q8NB14
# T1 chain: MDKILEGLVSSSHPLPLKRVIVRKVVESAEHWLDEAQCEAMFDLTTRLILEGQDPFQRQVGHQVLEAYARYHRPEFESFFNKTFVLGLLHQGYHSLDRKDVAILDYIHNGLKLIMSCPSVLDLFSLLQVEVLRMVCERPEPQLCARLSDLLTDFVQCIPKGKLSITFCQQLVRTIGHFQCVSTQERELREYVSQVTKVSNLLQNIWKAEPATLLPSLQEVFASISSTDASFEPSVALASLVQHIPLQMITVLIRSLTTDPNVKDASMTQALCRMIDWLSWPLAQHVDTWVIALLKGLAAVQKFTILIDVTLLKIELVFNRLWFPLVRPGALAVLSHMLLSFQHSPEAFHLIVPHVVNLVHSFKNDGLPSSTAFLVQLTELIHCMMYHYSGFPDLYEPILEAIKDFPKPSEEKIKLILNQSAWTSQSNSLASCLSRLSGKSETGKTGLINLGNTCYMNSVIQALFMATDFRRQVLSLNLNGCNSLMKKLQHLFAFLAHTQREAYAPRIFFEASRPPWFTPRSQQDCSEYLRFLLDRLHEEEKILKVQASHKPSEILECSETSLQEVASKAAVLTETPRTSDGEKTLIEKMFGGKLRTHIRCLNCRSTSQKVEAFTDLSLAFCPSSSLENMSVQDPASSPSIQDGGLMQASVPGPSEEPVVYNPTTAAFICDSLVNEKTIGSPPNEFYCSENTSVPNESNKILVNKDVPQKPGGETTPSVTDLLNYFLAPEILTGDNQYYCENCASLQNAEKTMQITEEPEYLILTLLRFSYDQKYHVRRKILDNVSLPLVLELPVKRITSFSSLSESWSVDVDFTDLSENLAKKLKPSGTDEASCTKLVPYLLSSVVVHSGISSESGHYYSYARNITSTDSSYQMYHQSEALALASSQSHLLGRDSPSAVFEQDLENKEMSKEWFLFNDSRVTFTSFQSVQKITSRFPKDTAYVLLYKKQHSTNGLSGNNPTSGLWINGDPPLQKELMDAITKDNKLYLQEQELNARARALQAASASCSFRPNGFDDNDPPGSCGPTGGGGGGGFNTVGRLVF
# Experiment: median log2 fold change of GCK-ALFA target abundance (FLAG IP / Myc IP barcode read proportion) (log2 ratio); each designed protein is fused to an ALFA-tag nanobody in HEK293 cells to bring the named protein to FLAG-tagged glucokinase (GCK); Myc marks an untargeted standard; higher = target protein stabilised (more abundant)
# Conditions: target protein: 3xFLAG-MCP-GCK-ALFA reporter; HEK293 landing pad (RPLP)
# Method in brief: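 The readout is target abundance, the per-binder median log2 ratio of FLAG to Myc barcode read proportions. It came from HEK293 landing-pad cells carrying a recombined ALFA-nanobody-fused binder library, induced with 2 μg mL^−1 doxycycline and transfected with a plasmid for a FLAG-tagged target and a Myc-tagged standard. After 48 h, lysates were immunoprecipitated with anti-FLAG and anti-Myc, and circular RNA barcodes were reverse transcribed, amplified and sequenced. Each barcode needed a proportion of at least 10^−7 in both replicates and each binder at least 3 barcodes per replicate, a pseudocount of 10^−6 was added, and the replicates were pooled.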
row,Binder,median log2 fold change
1,B1,0.193
2,B2,0.0442
3,B3,0.269
4,B4,-0.553
5,B5,0.151
6,B6,0.0275
7,B7,0.0941
8,B8,-0.077
9,B9,-0.179
10,B10,0.4
11,B11,-0.761
12,B12,0.192
13,B13,0.188
14,B14,0.0853
15,B15,-0.394
16,B16,0.00989

row,Binder,median log2 fold change
1,B17,-0.0509
2,B18,0.412
3,B19,-0.0131
4,B20,-0.698
5,B21,-0.221
6,B22,-0.564
7,B23,-0.268
8,B24,0.137
9,B25,0.28
10,B26,-0.205
11,B27,-0.0997
12,B28,0.112
13,B29,0.205
14,B30,0.305
15,B31,-0.299
16,B32,-0.217
